Source: ChEMBL document CHEMBL4513141, “CO-ADD screening of NIH (USA) - Clinical Collection” (2021)
Results with a measured potency or affinity are listed apart.

Experiments:
[1] = tested on: Staphylococcus aureus; conditions: Concentration 20 uM; ASSAY_TEST Inhibition of Bacterial Growth; detection method Absorption (OD600); MEDIA CAMHB; plate type 384well; NBS; CORNING #3640; time 18 hr
[2] = tested on: Escherichia coli; conditions: Concentration 20 uM; ASSAY_TEST Inhibition of Bacterial Growth; detection method Absorption (OD600); MEDIA CAMHB; plate type 384well; NBS; CORNING #3640; time 18 hr

CCCC(C)(COC(N)=O)COC(=O)NC(C)C (stereo not drawn) [CARISOPRODOL]
Inhibition [1]: -20.34% | Inhibition [2]: 4.18%

CNC1=Nc2ccc(Cl)cc2C(c2ccccc2)=[N+]([O-])C1 [CHLORDIAZEPOXIDE]
Inhibition [1]: 15.47% | Inhibition [2]: 3.48%

C#C[C@]1(O)CC[C@H]2[C@@H]3CCC4=CC(=O)CC[C@@H]4[C@H]3CC[C@@]21C [NORETHINDRONE]
Inhibition [1]: -0.74% | Inhibition [2]: 4.04%

CNC(=O)Oc1ccc2c(c1)[C@]1(C)CCN(C)C1N2C.CNC(=O)Oc1ccc2c(c1)[C@]1(C)CCN(C)C1N2C.O=S(=O)(O)O (stereo partly drawn)
Inhibition [1]: 12.91% | Inhibition [2]: -3.79%

NCCc1ccccn1
Inhibition [1]: 1.79% | Inhibition [2]: 8.78%

C[N+]1(C)CCC(OC(=O)C(O)(c2ccccc2)C2CCCC2)C1.[Br-] (stereo not drawn) [GLYCOPYRRONIUM BROMIDE]
Inhibition [1]: 11.8%

Cl.O.Oc1ccc2c3c1O[C@H]1c4[nH]c5ccccc5c4C[C@@]4(O)C(C2)N(CC2CC2)CC[C@]314
Inhibition [1]: -20.11% | Inhibition [2]: 6.59%

CN1C(=O)CN=C(c2ccccc2)c2cc(Cl)ccc21 [DIAZEPAM]
Inhibition [1]: 9.71% | Inhibition [2]: 3.05%

C[C@]12CCC(=O)C[C@@H]1CC[C@@H]1[C@@H]2CC[C@@]2(C)[C@H]1CC[C@]2(C)O [MESTANOLONE]
Inhibition [1]: -23.2% | Inhibition [2]: 5.51%

O=C(O)CCCc1ccc(N(CCCl)CCCl)cc1 [CHLORAMBUCIL]
Inhibition [1]: 7.69% | Inhibition [2]: 8.33%

COc1cc(CNC(=O)CCCC/C=C\C(C)C)ccc1O [ZUCAPSAICIN]
Inhibition [1]: 14.17% | Inhibition [2]: 0%

CN(C)CCc1c[nH]c2ccc(C[C@H]3COC(=O)N3)cc12 [ZOLMITRIPTAN]
Inhibition [1]: 3.79% | Inhibition [2]: 7.38%

Br.CN1[C@@H]2CC(OC(=O)[C@H](CO)c3ccccc3)C[C@H]1[C@@H]1O[C@@H]12.O.O.O (stereo partly drawn)
Inhibition [1]: 15.22%

Cn1c(=O)c2nc[nH]c2n(C)c1=O.O [THEOPHYLLINE]
Inhibition [1]: -24.23% | Inhibition [2]: 7.82%

Cc1c(OCC(F)(F)F)ccnc1C[S+]([O-])c1nc2ccccc2[nH]1 (stereo not drawn) [LANSOPRAZOLE]
Inhibition [1]: 16.66% | Inhibition [2]: -0.87%

CC(=O)OCC[N+](C)(C)C.[Cl-] [ACETYLCHOLINE CHLORIDE]
Inhibition [1]: 11.31% | Inhibition [2]: 4.11%

Nc1nc(F)nc2c1ncn2[C@@H]1O[C@H](CO)[C@@H](O)[C@@H]1O [FLUDARABINE]
Inhibition [1]: 11.26% | Inhibition [2]: 42.2%

CC(NC(C)(C)C)C(=O)c1cccc(Cl)c1.Cl (stereo not drawn) [BUPROPION HYDROCHLORIDE]
Inhibition [1]: -23.91% | Inhibition [2]: 5.32%

COC(=O)C[C@](O)(CCCC(C)(C)O)C(=O)O[C@@H]1C(OC)=C[C@]23CCCN2CCc2cc4c(cc2[C@H]13)OCO4 [OMACETAXINE MEPESUCCINATE]
Inhibition [1]: 10.39% | Inhibition [2]: 7.87%

CNCC(O)c1ccc(O)cc1 (stereo not drawn) [OXEDRINE]
Inhibition [1]: -16.09% | Inhibition [2]: 6.6%

c1ccc2c3c([nH]c2c1)CNCC3 [TRYPTOLINE]
Inhibition [1]: 7.42% | Inhibition [2]: 3.55%

C[C@]12CC[C@H](O)CC1=CC[C@@H]1[C@@H]2CC[C@@]2(C)[C@H]1CC[C@]2(C)O [METHANDRIOL]
Inhibition [1]: 0.46% | Inhibition [2]: 5.99%

CCN(CC)CCOC(=O)C(O)(c1ccccc1)c1ccccc1.Cl
Inhibition [1]: 13% | Inhibition [2]: -0.91%

COc1cc(-c2ccc(=O)[nH]n2)ccc1OC(F)F [ZARDAVERINE]
Inhibition [1]: 7.7% | Inhibition [2]: -1.99%

Cl.N=C(N)NC(=O)c1nc(Cl)c(N)nc1N.O.O [AMILORIDE HYDROCHLORIDE]
Inhibition [1]: 11.17% | Inhibition [2]: 2.12%

O=C1CN=C(c2ccccc2)c2cc([N+](=O)[O-])ccc2N1 [NITRAZEPAM]
Inhibition [1]: 7.65% | Inhibition [2]: 5.89%

CNCCC(Oc1ccc(C(F)(F)F)cc1)c1ccccc1.Cl (stereo not drawn) [FLUOXETINE HYDROCHLORIDE]
Inhibition [1]: 15.46% | Inhibition [2]: 2.53%

CC1CCC[C@H](O)CCCCCc2cc(O)cc(O)c2C(=O)O1 (stereo partly drawn)
Inhibition [1]: 10.2% | Inhibition [2]: 1.45%

CCC(COC(=O)c1cc(OC)c(OC)c(OC)c1)(c1ccccc1)N(C)C.O=C(O)/C=C\C(=O)O (stereo not drawn)
Inhibition [1]: 4.02% | Inhibition [2]: 7.24%

Cl.c1ccc2c(CC3=NCCN3)cccc2c1 [NAPHAZOLINE HYDROCHLORIDE]
Inhibition [1]: 21.19% | Inhibition [2]: 2.28%

CCCN1C[C@H](CSC)C[C@@H]2c3cccc4[nH]cc(c34)C[C@H]21.CS(=O)(=O)O [PERGOLIDE MESYLATE]
Inhibition [1]: 12.62% | Inhibition [2]: 4.25%

COc1ccc(CCN)cc1OC
Inhibition [1]: 8.89% | Inhibition [2]: -3.33%

CS(=O)(=O)O.O=C(O[C@@H]1C[C@@H]2C[C@H]3C[C@H](C1)N2CC3=O)c1c[nH]c2ccccc12
Inhibition [1]: 5.34% | Inhibition [2]: 6.66%

Cl.FC(F)(F)c1cccc(N2CCNCC2)c1 [N- (3-TRIFLUOROMETHYLPHENYL)PIPERAZINE HYDROCHLORIDE (TFMPP)]
Inhibition [1]: -3.1% | Inhibition [2]: 6.36%

CC(=O)CC(c1ccccc1)c1c([O-])c2ccccc2oc1=O.[Na+] (stereo not drawn) [WARFARIN SODIUM]
Inhibition [1]: 12.98% | Inhibition [2]: -2.34%

Cc1nnc2n1-c1ccc(Cl)cc1C(c1ccccc1)=NC2 [ALPRAZOLAM]
Inhibition [1]: 16.72% | Inhibition [2]: 0.08%

Cl.O[C@@H]1CCCC[C@H]1N1CCC(c2ccccc2)CC1
Inhibition [1]: 14.8% | Inhibition [2]: 1.48%

c1cncc([C@@H]2CCCN2)c1 [NORNICOTINE]
Inhibition [1]: 12.8% | Inhibition [2]: -3.23%

CN(C)CCOc1ccc(/C(=C(/CCCl)c2ccccc2)c2ccccc2)cc1.O=C(O)CC(O)(CC(=O)O)C(=O)O [TOREMIFENE CITRATE]
Inhibition [1]: 24.11% | Inhibition [2]: -1.37%

Cl.O=C1CC[C@@]2(O)[C@H]3Cc4ccc(O)c5c4[C@@]2(CCN3CC2CC2)[C@H]1O5 [NALTREXONE HYDROCHLORIDE]
Inhibition [1]: 14.26% | Inhibition [2]: 5.04%

C[C@]12Cc3c[nH]nc3C[C@@H]1CC[C@@H]1[C@@H]2CC[C@@]2(C)[C@H]1CC[C@]2(C)O [STANOZOLOL]
Inhibition [1]: -5.12% | Inhibition [2]: 3.01%

CC(C)CC(N(C)C)C1(c2ccc(Cl)cc2)CCC1 (stereo not drawn) [SIBUTRAMINE]
Inhibition [1]: 0.87% | Inhibition [2]: 6.8%

CC(C)(C)NCC(O)c1cc(O)cc(O)c1.O=S(=O)(O)O (stereo not drawn)
Inhibition [1]: 5.47% | Inhibition [2]: 5.21%

NC1=NC(=O)C(c2ccccc2)O1 (stereo not drawn) [PEMOLINE]
Inhibition [1]: 13.44% | Inhibition [2]: 0.76%

CN(C)C(=O)C(CCN1CCC(O)(c2ccc(Cl)cc2)CC1)(c1ccccc1)c1ccccc1.Cl [LOPERAMIDE HYDROCHLORIDE]
Inhibition [1]: 6.46% | Inhibition [2]: 2.77%

Cl.NCC(O)c1ccc(O)c(O)c1 (stereo not drawn)
Inhibition [1]: 10.44% | Inhibition [2]: 0.24%

C[C@]12CC[C@H]3[C@@H](CCC4=CC(=O)CC[C@@]43C)[C@@H]1CC[C@@H]2O [TESTOSTERONE]
Inhibition [1]: -3.69% | Inhibition [2]: -8.96%

Cc1cc(NS(=O)(=O)c2ccc(N)cc2)no1 [SULFAMETHOXAZOLE]
Inhibition [1]: -14.52% | Inhibition [2]: 28.59%

c1ccc(Cn2ccnc2)cc1
Inhibition [1]: 13.36% | Inhibition [2]: -1.92%

CCOC(=O)C1=C(COCCN)NC(C)=C(C(=O)OC)C1c1ccccc1Cl (stereo not drawn) [AMLODIPINE]
Inhibition [1]: -19.31% | Inhibition [2]: 5.81%

Cl.O.Oc1cc2c(cc1O)[C@H]1c3ccccc3CN[C@@H]1CC2
Inhibition [1]: 11.17% | Inhibition [2]: 6.66%

CN1[C@@H](CC(=O)c2ccccc2)CCC[C@H]1C[C@H](O)c1ccccc1.Cl [LOBELINE HYDROCHLORIDE]
Inhibition [1]: 13.97% | Inhibition [2]: -0.94%

CN1C(=O)COc2c(C(=O)NC3CN4CCC3CC4)cc(Cl)cc21.Cl (stereo not drawn)
Inhibition [1]: 14.32% | Inhibition [2]: 3.95%

CC(C)c1cccc(C(C)C)c1O [PROPOFOL]
Inhibition [1]: -2.39% | Inhibition [2]: -13.59%

CC[C@@H](C(N)=O)N1CCCC1=O
Inhibition [1]: 18.53% | Inhibition [2]: 0.96%

CS(=O)(=O)Nc1ccc(Cc2noc(-c3ccc4[nH]cc(CCN)c4c3)n2)cc1.O.O
Inhibition [1]: 12.02% | Inhibition [2]: 7.87%

CN1[C@@H]2CC[C@H]1C[C@@H](OC(=O)c1c[nH]c3ccccc13)C2.Cl
Inhibition [1]: 18.1% | Inhibition [2]: -3.68%

COc1ccc2[nH]cc(CCN)c2c1 [5-METHOXYTRYPTAMINE]
Inhibition [1]: 3.43% | Inhibition [2]: -0.18%

C[N+]1(C)CCCC(OC(=O)C(O)(c2ccccc2)c2ccccc2)C1.[Br-] (stereo not drawn) [MEPENZOLATE BROMIDE]
Inhibition [1]: 1.79% | Inhibition [2]: 3.23%

CC(C)N(CCC(C(N)=O)(c1ccccc1)c1ccccn1)C(C)C.O=P(O)(O)O (stereo not drawn) [DISOPYRAMIDE PHOSPHATE]
Inhibition [1]: 5.5% | Inhibition [2]: -2.32%

CN/C(=N\CCSCc1nc[nH]c1C)NC#N [CIMETIDINE]
Inhibition [1]: 12.6% | Inhibition [2]: -4.2%

Cc1ccnc2c1NC(=O)c1cccnc1N2C1CC1 [NEVIRAPINE]
Inhibition [1]: 12.92% | Inhibition [2]: -0.52%

CC(=O)[C@H]1CC[C@H]2[C@@H]3CCC4=CC(=O)CC[C@]4(C)[C@H]3CC[C@]12C [PROGESTERONE]
Inhibition [1]: 12.63% | Inhibition [2]: 3.02%

CCN(C(C)=O)c1cccc(-c2ccnc3c(C#N)cnn23)c1 [ZALEPLON]
Inhibition [1]: 2.73% | Inhibition [2]: 4.96%

Cl.O=C1c2cccc3c2[C@H](CCC3)CN1[C@@H]1CN2CCC1CC2 [PALONOSETRON HYDROCHLORIDE]
Inhibition [1]: 8.38% | Inhibition [2]: 4.34%
